Results: PubChem BioAssay (NCATS)
“And” between values parts separate entries of the source, which are not always exact repeats. Equal values may be shown once. Results filed as inconclusive are left out. A number with no mark means an inactive call. The source made the active and inactive calls. Calls come from the whole dose curve; as a rule, active = well fitted activation curve with a large enough effect; inconclusive = small, poorly fitted or top-dose-only effect; inactive = no such curve, though single readings can be large or run the other way.

target: Cellular tumor antigen p53 (Homo sapiens) (UniProt P04637); assay: Primary qHTS for small molecule compounds that upregulate eGFP-tagged delta133p53alpha (in N-terminal) cells. (AID 2060322); conditions: NCI-H358 eGFP-delta133p53alpha fluorescence, 24 h; activation: hits give high values; note: nearly all actives have a fitted effect of over 75% in size;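 for activation: series mostly up to about 56 µM; 0% = DMSO vehicle and 100% = reference activator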
Outline: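 NCI-H358 cells pre-induced 24 h with 10 ng/ml doxycycline to express N-terminal eGFP-delta133p53alpha, then dosed 24 h at 37C without doxycycline; fixed, Hoechst-stained, GFP intensity by laser scanning cytometry, normalized to DMSO (0%) and 57.5 uM 5-azacytidine (100%).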
Potency is the fitted concentration of half-maximal effect.

Sequence of Cellular tumor antigen p53 (Homo sapiens) (P04637 whole entry, looked up): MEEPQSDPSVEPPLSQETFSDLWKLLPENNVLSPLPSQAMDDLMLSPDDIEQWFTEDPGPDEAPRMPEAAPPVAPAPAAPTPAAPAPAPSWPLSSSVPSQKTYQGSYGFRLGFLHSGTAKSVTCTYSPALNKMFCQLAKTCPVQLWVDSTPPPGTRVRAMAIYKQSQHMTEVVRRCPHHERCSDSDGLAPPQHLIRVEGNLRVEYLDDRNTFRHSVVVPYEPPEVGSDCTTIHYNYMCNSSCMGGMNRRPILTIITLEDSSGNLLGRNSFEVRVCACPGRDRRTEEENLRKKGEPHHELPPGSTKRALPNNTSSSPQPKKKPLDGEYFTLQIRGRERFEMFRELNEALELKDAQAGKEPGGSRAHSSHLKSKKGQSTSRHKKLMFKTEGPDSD

SMILES | activation | Potency
COc1cc(NS(=O)(=O)c2ccc(N)cc2)nc(OC)n1 | -0.195% | 
COC(=O)N[C@H](C(=O)N[C@@H](Cc1ccccc1)[C@@H](O)CN(Cc1ccc(-c2ccccn2)cc1)NC(=O)[C@@H](NC(=O)OC)C(C)(C)C)C(C)(C)C | -2.82% and 23.4% | 
CN(C)CCc1c[nH]c2ccc(Cn3cncn3)cc12 |  | 21.7 µM (active)
CNC(=O)c1cccc(-c2ccc3c(N4CCOC[C@H]4C)nc(N4CCOC[C@H]4C)nc3n2)c1 | 19.5% | 
COc1cc(C(=O)N2CCCCCCC2)cc(OC)c1OC | -6.21% | 
O=C(c1ccco1)N1CCNCC1 | -10.9% | 
CCCN(CCC)S(=O)(=O)c1ccc(C(=O)O)cc1 | 8.47% | 
CC(C)(C)NCC(O)COc1ccccc1OCC1CCCO1 (stereo not given) | 10.9% | 
CC12CCC(CC1)C(C)(C)O2 | -0.565% | 
O=C(NC1CCN(CCc2c[nH]c3ccccc23)CC1)c1ccccc1 | 2.51% | 
CC(=O)O[C@]1(C(C)=O)CC[C@H]2[C@@H]3C=C(C)C4=CC(=O)CC[C@]4(C)[C@@H]3CC[C@@]21C | -16.9% | 
CCc1cnn2c(NCc3ccc[n+]([O-])c3)cc(N3CCCC[C@@H]3CCO)nc12 |  | 0.0685 µM (active)
Cn1cc[nH]c1=S | -1.69% | 
CN(CC=CC#CC(C)(C)C)Cc1cccc2ccccc12 | 36.7% | 
CC[C@H]1CN2CCc3cc(OC)c(OC)cc3[C@H]2C[C@@H]1C[C@@H]1NCCc2cc(OC)c(OC)cc21 |  | 1.37 µM (active)
O=C1OC(c2ccc(O)cc2)(c2ccc(O)cc2)c2ccccc21 | 10.7% | 
O=C1OC2(c3ccccc31)c1cc(I)c(O)c(I)c1Oc1c2cc(I)c(O)c1I | -36.8% | 
COc1ccc(S(=O)(=O)ON=C2C=C(C)C(=O)C(C)=C2)cc1 |  | 34.3 µM (active)
Nc1ccccc1N |  | 17.8 µM (active)
O=c1[nH]c(=O)n([C@H]2C[C@@H](O)[C@@H](CO)O2)cc1F | -18.9% | 

SMILES | activation | Potency
O=c1[nH]c2ccccc2c(=O)n1CCCl | 6.21% | 
O=C(CN1CCNCC1)NC1CCCCC1 | 7.53% | 
CCCCN1CCCC1C(=O)Nc1c(C)cc(C)cc1C (stereo not given) | 27.6% | 
C[C@H]1C[C@H](O)c2ccsc2S1(=O)=O | -26.6% | 
COc1cc(C=C2CCC/C(=C\c3ccc(O)c(OC)c3)C2=O)ccc1O |  | 19.5 µM (active)
Nc1ncnc2c1ncn2[C@@H]1O[C@@H](CO)[C@H](O)[C@H]1O | -9.84% | 
Cc1cc(=O)[nH]c(=S)[nH]1 | 19.2% | 
NS(=O)(=O)c1cc2c(cc1Cl)NC(CSCc1ccccc1)=NS2(=O)=O | -16.7% | 
Cc1ncc(Cl)cc1NCc1ccc(C(=O)N[C@@H](CC2CCCC2)C(=O)NC2CC2)s1 | -39.1% | 
CCOC(N)=O | -2.82% | 
CC(C)N=C(N)/N=C(\N)Nc1ccc(Cl)cc1 | 0.837% | 
O=C(OCCN1CCOCC1)c1cccnc1Nc1cccc(C(F)(F)F)c1 | -7.34% | 
O=C(O)c1ccc(OCCN2CCCCC2)cc1 | -14.1% | 
O=c1[nH]c(=O)c2ccccc2o1 | -12.6% | 
O=C(O)c1cn(C2CC2)c2cc(Cl)c(F)cc2c1=O | 11.9% | 
N[C@@H](Cc1cc(I)c(O)c(I)c1)C(=O)O | 4.18% | 
CN1C[C@H]2c3ccccc3Oc3ccc(Cl)cc3[C@@H]2C1 | -34.8% and -0.565% | 
CCc1cc(Cl)c(OC)c(C(=O)NC[C@@H]2CCCN2CC)c1O | 13.4% | 
COc1ccc2c(c1)CCCC2=O | 18.6% | 
NC(=O)CC[C@@H](N)C(=O)O | 1.69% | 
